Measurements: PubChem BioAssay (EPA / NIEHS)
The source made the active and inactive calls. The calls were made as follows: active = hit-call score of the fitted dose curve at least 0.9, where 1 is the maximum; inactive = score below 0.9.

How the values were obtained:
[1] = read-out: Vascular cell adhesion molecule 1 (VCAM1), VCAM1 (gene 7412); experiment: BSK_4H_VCAM1: BioMAP Diversity Plus: 4H Assay for Vascular cell adhesion molecule 1 (VCAM1) Biomarker Activity (AID 2283033); conditions: primary human endothelial cells (HUVEC); actives raise or lower the signal
Summary of the method: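 Primary human umbilical vein endothelial cells, 4H stimulation system, treated for 24 h; cell-surface VCAM-1 quantified by ELISA. Bidirectional fitting against DMSO; cytotoxicity tracked by SRB total-protein staining in parallel cultures.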

[2] = read-out: Interferon-gamma inducible Protein 10 (IP10), CXCL10 (gene 3627); experiment: BSK_BE3C_IP10: BioMAP Diversity Plus: BE3C Assay for Interferon-gamma inducible Protein 10 (IP10) Biomarker Activity (AID 2283034); conditions: primary human bronchial epithelial cells; actives raise or lower the signal
Summary of the method: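 Primary human bronchial epithelial cells, with IP-10 measured by ELISA 24 hours after chemical dosing. Bidirectional fit against DMSO; cytotoxicity checked by SRB total protein staining in parallel cultures.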

[3] = read-out: Monokine induced gamma interferon (MIG), CXCL9 (gene 4283); experiment: BSK_BE3C_MIG: BioMAP Diversity Plus: BE3C Assay for Monokine induced gamma interferon (MIG) Biomarker Activity (AID 2283035); conditions: primary human bronchial epithelial cells; actives raise or lower the signal;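 as to outcome: MIG protein measured by ELISA in BE3C cultures after 24 h of dosing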
Summary of the method: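 ELISA read-out of MIG in human lung bronchial epithelial primary cultures, 24 h post-dosing. Bidirectional curve fit vs DMSO baseline.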

[4] = read-out: Transforming growth factor beta 1 (TGFb1), TGFB1 (gene 7040); experiment: BSK_BE3C_TGFb1: BioMAP Diversity Plus: BE3C Assay for Transforming growth factor beta 1 (TGFb1) Biomarker Activity (AID 2283036); conditions: primary human bronchial epithelial cells; actives raise or lower the signal
Summary of the method: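 Primary human bronchial epithelial cells dosed with chemical; TGF-b1 measured by ELISA 24 h after dosing. Bidirectional curve fitting against DMSO negative control; SRB total-protein staining in parallel cultures gauged cytotoxicity.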

[5] = read-out: Plasminogen activator inhibitor-1 (PAI1), SERPINE1 (gene 5054); experiment: BSK_BE3C_PAI1: BioMAP Diversity Plus: BE3C Assay for Plasminogen activator inhibitor-1 (PAI1) Biomarker Activity (AID 2283037); conditions: primary human bronchial epithelial cells; actives raise or lower the signal
Summary of the method: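 Primary human bronchial epithelial cells (BE3C system) exposed 24 h; PAI-1 quantified by ELISA. Parallel sulforhodamine B staining of total protein flags cytotoxicity. Bidirectional fit versus DMSO.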

[6] = read-out: urokinase plasminogen activator (uPA), PLAU (gene 5328); experiment: BSK_BE3C_uPA: BioMAP Diversity Plus: BE3C Assay for urokinase plasminogen activator (uPA) Biomarker Activity (AID 2283038); conditions: primary human bronchial epithelial cells; actives raise or lower the signal;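 as to outcome: uPA protein level quantified by ELISA in cell cultures; uPA read one day after compound addition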
Summary of the method: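 Using confluent primary human lung bronchial epithelial cultures, we dosed chemicals, waited 24 h, then ran a uPA ELISA, fitting bidirectionally against DMSO.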

[7] = read-out: Urokinase-type plasminogen activator receptor (uPAR), PLAUR (gene 5329); experiment: BSK_BE3C_uPAR: BioMAP Diversity Plus: BE3C Assay for Urokinase-type plasminogen activator receptor (uPAR) Biomarker Activity (AID 2283039); conditions: primary human bronchial epithelial cells; actives raise or lower the signal;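 as to outcome: uPAR protein level measured by ELISA on the cells; cells exposed to compound for one day before measurement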
Summary of the method: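 Primary human bronchial epithelial cells dosed for 24 h; uPAR quantified by ELISA with bidirectional fitting against DMSO. Overt cytotoxicity assessed in parallel cultures by SRB total-protein staining (0.1% SRB, 560 nm).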

[8] = read-out: Interleukin-6 (IL6), IL6 (gene 3569); experiment: BSK_CASM3C_IL6: BioMAP Diversity Plus: CASM3C Assay for Interleukin-6 (IL6) Biomarker Activity for (AID 2283040); conditions: primary human coronary artery smooth muscle cells; actives raise or lower the signal
[9] = read-out: Tissue plasminogen activator (tPA), PLAT (gene 5327); experiment: BSK_BE3C_tPA: BioMAP Diversity Plus: BE3C Assay for Tissue plasminogen activator (tPA) Biomarker Activity (AID 2283041); conditions: primary human bronchial epithelial cells; actives raise or lower the signal;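 as to outcome: tPA level quantified by ELISA one day after compound addition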
Summary of the method: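 Primary human bronchial epithelial cells in the BE3C system, exposed to compound for 24 h. tPA was quantified by ELISA; DMSO served as baseline, with gain or loss of signal fitted. Cytotoxicity checked in parallel cultures by SRB total-protein staining.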

[10] = read-out: Interleukin-8 (IL8), CXCL8 (gene 3576); experiment: BSK_CASM3C_IL8: BioMAP Diversity Plus: CASM3C Assay for Interleukin-8 (IL8) Biomarker Activity (AID 2283042); conditions: primary human coronary artery smooth muscle cells; actives raise or lower the signal;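 also: IL-8 protein level quantified by ELISA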

Row | Compound | outcome [1] | outcome [2] | outcome [3] | outcome [4] | outcome [5] | outcome [6] | outcome [7] | outcome [8] | outcome [9] | outcome [10] | AC50 [2] | AC50 [1] | AC50 [3] | AC50 [4] | AC50 [5] | AC50 [6] | AC50 [7] | AC50 [9] | AC50 [10] | AC50 [8]
1 | c1ccc2n[nH]nc2c1 | inactive | inactive | inactive | inactive | inactive | inactive | inactive | inactive | inactive | inactive |  |  |  |  |  |  |  |  |  | 
2 | CC[C@@H]1C[C@H](N(Cc2cc(C(F)(F)F)cc(C(F)(F)F)c2)C(C)=O)c2cc(C(F)(F)F)ccc2N1C(=O)OC(C)C | inactive | inactive | inactive | inactive | inactive | inactive | inactive | inactive | inactive | inactive |  |  |  |  |  |  |  |  |  | 
3 | c1ccc(C[n+]2cccc3ccccc32)cc1 | inactive |  | inactive | inactive | inactive | inactive | inactive | inactive | inactive | inactive | 30.2 µM (active) |  |  |  |  |  |  |  |  | 
4 | CC/C(=C(/CC)c1ccc(O)cc1)c1ccc(O)cc1 |  |  |  |  |  |  |  | inactive |  |  | 17.1 µM (active) | 28.9 µM (active) | 33 µM (active) | 6.47 µM (active) | 20 µM (active) | 33.6 µM (active) | 31.3 µM (active) | 14.3 µM (active) | 1.17 µM (active) | 
5 | Cc1ncc(CO)c(CO)c1O | inactive | inactive | inactive | inactive | inactive | inactive | inactive | inactive | inactive | inactive |  |  |  |  |  |  |  |  |  | 
6 | CC[C@H](NC(=O)c1cc(F)ccc1NS(=O)(=O)c1cccc2cccnc12)c1ccccc1 | inactive | inactive | inactive | inactive | inactive | inactive | inactive | inactive | inactive | inactive |  |  |  |  |  |  |  |  |  | 
7 | COCC(C)OCC(C)OCC(C)O (stereo not given) | inactive | inactive | inactive | inactive | inactive | inactive | inactive | inactive | inactive | inactive |  |  |  |  |  |  |  |  |  | 
8 | CCN(CC)C(=O)c1cc(S(=O)(=O)Cc2ccccc2)c(N2CCC(c3ccccc3)CC2)cc1N(CC)CCN(C)C |  |  |  |  |  |  |  |  |  |  | 10.9 µM (active) | 18.3 µM (active) | 12.6 µM (active) | 9.99 µM (active) | 7.91 µM (active) | 10.3 µM (active) | 10.4 µM (active) | 6.65 µM (active) | 24.8 µM (active) | 0.7 µM (active)
9 | Cc1oc2c(NC(=O)c3c(Cl)cccc3Cl)cccc2c1C(C)(C)O | inactive | inactive | inactive | inactive | inactive | inactive | inactive |  |  | inactive |  |  |  |  |  |  |  | 15.1 µM (active) |  | 33.2 µM (active)
10 | NCc1cccc(C2CCN(C(=O)c3ccc(C#Cc4ccccc4F)o3)CC2)c1 |  |  |  |  |  |  |  |  |  |  | 12.4 µM (active) | 26.2 µM (active) | 13.7 µM (active) | 13.1 µM (active) | 13.8 µM (active) | 7.93 µM (active) | 11.8 µM (active) | 7.07 µM (active) | 34.7 µM (active) | 33.9 µM (active)
11 | COc1ccc2cc(S(=O)(=O)N[C@H](CC(=O)N[C@H](Cc3ccc(CN4[C@H](C)CCC[C@@H]4C)cc3)C(=O)N(C)C(C)C)c3ccc4c(c3)OCO4)ccc2c1 | inactive |  |  | inactive |  |  |  | inactive |  | inactive | 31.1 µM (active) |  | 33.5 µM (active) |  | 19.1 µM (active) | 14.6 µM (active) | 18.5 µM (active) | 7.92 µM (active) |  | 
12 | O=C(O)c1ccccc1C(=O)OCc1ccccc1 | inactive | inactive | inactive | inactive | inactive | inactive | inactive | inactive | inactive | inactive |  |  |  |  |  |  |  |  |  | 
13 | O=C(OCCCCCCOC(=O)c1ccccc1)c1ccccc1 | inactive | inactive | inactive | inactive | inactive | inactive | inactive | inactive | inactive | inactive |  |  |  |  |  |  |  |  |  | 
14 | CCCC(=O)OCCC(C)C | inactive | inactive | inactive | inactive | inactive | inactive | inactive | inactive | inactive | inactive |  |  |  |  |  |  |  |  |  | 
15 | CCCCCCCCCCCCO |  |  | inactive |  | inactive | inactive | inactive |  |  |  | 30.8 µM (active) | 30.5 µM (active) |  | 30.1 µM (active) |  |  |  | 24.8 µM (active) | 35 µM (active) | 30.7 µM (active)
16 | O=C(O)c1ccccc1-n1cc(C(=O)O)c(=O)c2cc(Nc3c(F)cc(F)cc3Cl)c(Cl)cc21 | inactive | inactive | inactive | inactive | inactive | inactive | inactive | inactive | inactive | inactive |  |  |  |  |  |  |  |  |  | 
17 | Clc1ccccc1C(c1ccccc1)(c1ccccc1)n1ccnc1 |  |  |  |  |  |  |  |  |  |  | 10.7 µM (active) | 33.5 µM (active) | 9.5 µM (active) | 6.45 µM (active) | 7.59 µM (active) | 9.81 µM (active) | 9.68 µM (active) | 5.41 µM (active) | 36.6 µM (active) | 31.9 µM (active)
18 | O=c1ccc2ccccc2o1 | inactive | inactive | inactive | inactive | inactive | inactive | inactive | inactive | inactive | inactive |  |  |  |  |  |  |  |  |  | 
19 | O=C(O)Cc1cc(I)c(Oc2ccc(O)c(I)c2)c(I)c1 |  |  |  | inactive |  | inactive |  |  |  | inactive | 10.3 µM (active) | 18.7 µM (active) | 33.9 µM (active) |  | 15.2 µM (active) |  | 32.8 µM (active) | 15.9 µM (active) |  | 29.6 µM (active)
